Inconclusive results are not listed. Calls of active or inactive are those of the source. Calls come from the whole dose curve.
Assay: qHTS Assay for Lipid Storage Modulators (AID 1519); for activity change, negative = inhibition: % is set by controls: 0 for no effect and ±100 for the full control effect
Details: Drosophila S3 cells, BODIPY lipid droplet/cell ratio, laser cytometry, cells loaded with oleic acid
Source text: NIH Molecular Libraries Probe Production Centers Network [MLPCN]
NIH Chemical Genomics Center [NCGC]
Assay Submitter (PI): Beller, Mathias; Max-Planck-Institut fur Biophysikalische Chemie
NCGC Assay Overview: Storing lipids as a reservoir for energy or the anabolism of elementary metabolites is a common feature of probably all cells and is conserved from bacteria to humans. The universal cellular lipid storage organelle is the so-called lipid storage droplet (LD). Although ubiquitous, LDs share a simple structure composed of a hydrophobic core that harbors the storage lipids, which is shielded by a droplet-specific phospholipid monolayer to which proteins are attached. The current model of LD biogenesis involves an incorporation of the lipid core into the membrane leaflets of the endoplasmic reticulum (ER) followed by a subsequent budding-like maturation of a LD, which ultimately pinches off. Once released, LD volume can increase by localized lipogenesis or fusion of existing droplets. Storage lipids are re-mobilized enzymatically by lipase activity. Lipase regulation in the adipocyte is heavily studied and involves multiple components including catecholamine signaling, the LD-associated proteins Perilipin and comparative gene identification-58 (CGI-58) and at least two lipases named hormone sensitive lipase (HSL) and adipocyte triglyceride lipase (ATGL). LD regulation outside of the adipocyte is poorly understood and only few components are known. However, there is an urgent need to learn more about ectopic fat depots as mislocalized storage of lipids, for example in the liver or muscle, is an eminent health problem associated with insulin resistance or the metabolic syndrome. We developed a laser-scanning cytometer assay to enable 1,536-well screening and combined the results of the small molecules screen with an RNAi database based on lipid storage.
NCGC Assay Protocol Summary:
We dispensed 4 uL of cells at 1.25 x 10^6 cells/mL into LoBase Aurora COC 1,536-well plates (black walled, clear bottom) with a bottle-valve solenoid-based dispenser (Aurora) to obtain 5,000 cells/well. Triacsin C (Sigma-Aldrich T-4540), an inhibitor of long-chain fatty acyl CoA synthetase that blocks synthesis of triglycerides, was used as a positive control for lipid under-storage. A total of 23 nL of compound solution of different concentrations were transferred to the assay plates using a Kalypsys pin tool equipped with a 1,536-pin array containing 10-nL slotted pins (FP1S10, 0.457-mm diameter, 50.8 mm long; V&P Scientific). One microliter of oleic acid (400 uM) was added, and the plate was lidded with stainless steel rubber gasket lined lids containing pinholes. […] Fluorescence was detected by excitation of the fluorophores with a 488-nm laser on an Acumen Explorer (TTP Lab Tech). The total intensity in channel 1 (500-530 nm) reflected lipid droplet accumulation. […] The ratio of the total intensity in PMT channel 1 over total intensity of channel 3 was also calculated. Percent activity was computed relative to an internal control (100% inhibited lipid droplet deposition due to the presence of 20 uM Triacsin C), which was added to 32 wells/plate.

[1] = measured here: cell count channel max response
[2] = measured here: lipid channel max response
Potency is the fitted concentration of half-maximal effect.

With `CCO[C@H]1O[C@@H]([C@H](COCc2ccccc2)OCc2ccccc2)[C@@H](OCc2ccccc2)[C@H]1O` the activity change, negative = inhibition (at 25.7 µM (top of the series)) was -6.14% (inactive), the max response [1] was -8.63% and the max response [2] was -12.6%.

With `CC[N+]1(C)[C@@H]2CC[C@H]1CC(OC(=O)[C@H]1CC[C@@](C(=O)OC3C[C@H]4CC[C@@H](C3)[N+]4(C)CC)(c3ccccc3)c3ccccc31)C2` (some centres not stated) the activity change, negative = inhibition (at 25.7 µM (top of the series)) was -4.59% (inactive), the max response [1] was -11.7% and the max response [2] was -14.8%.

In the case of `C=CCOc1ccccc1OC[C@H](O)CNC(C)C`, the activity change, negative = inhibition (at 25.7 µM (top of the series)) is reported as 2.07% (inactive), the max response [1] is reported as -12.4% and the max response [2] is reported as -9.74%.

In the case of `N[C@H](Cc1cc(I)c(Oc2cc(I)c(O)c(I)c2)c(I)c1)C(=O)O`, the activity change, negative = inhibition (at 25.7 µM (top of the series)) is reported as 1.16% (inactive), the max response [1] is reported as 20.1% and the max response [2] is reported as 21%.

With `C[C@@H]1C[C@H](OC(=O)[C@@H](O)c2ccccc2)CC(C)(C)N1C` the activity change, negative = inhibition (at 25.7 µM (top of the series)) was -2.91% (inactive), the max response [1] was -2.86% and the max response [2] was -7.41%.

With `Cn1nnnc1SCC1=C(C(=O)O)N2C(=O)C(NC(=O)C(O)c3ccccc3)C2SC1` (configuration not stated) the activity change, negative = inhibition (at 57.5 µM (top of the series)) was 13.2% (inactive), the max response [1] was 9.16% and the max response [2] was 26.7%.

For `CC1(C)SC2C(N3C(=O)C(c4ccccc4)NC3(C)C)C(=O)N2C1C(=O)O` (configuration not stated), the activity change, negative = inhibition (at 57.5 µM (top of the series)) was 8.56% (inactive), the max response [1] was 12.6% and the max response [2] was 31%.

With `COc1ccc(-c2oc3c(CC=C(C)C)c(O[C@H]4OC(CO)C(O)C(O)C4O)cc(O)c3c(=O)c2O[C@@H]2OC(C)C(O)C(O)C2O)cc1` (some centres not stated) the activity change, negative = inhibition (at 57.5 µM (top of the series)) was 3.91% (inactive), the max response [1] was 22% and the max response [2] was 29.5%.

In the case of `COc1ccc(-c2cc(=O)c3c(O)cc(O[C@H]4OC(COC5OC(C)C(O)C(O)[C@H]5O)C(O)C(O)C4O)cc3o2)cc1O` (some centres not stated), the activity change, negative = inhibition (at 57.5 µM (top of the series)) is reported as 5.51% (inactive), the max response [1] is reported as 6.56% and the max response [2] is reported as 15.8%.

In the case of `O=C1CC(c2ccc(O)c(O)c2)Oc2cc(O)cc(O)c21` (configuration not stated), the activity change, negative = inhibition (at 57.5 µM (top of the series)) is reported as 17.7% (inactive), the max response [1] is reported as -10.3% and the max response [2] is reported as 9.21%.

With `COc1ccc2c(=O)c(CC(=O)O)coc2c1` the activity change, negative = inhibition (at 57.5 µM (top of the series)) was 4.63% (inactive), the max response [1] was 9.56% and the max response [2] was 14.8%.

In the case of `CCC(C)C(=O)OC1C2CC3=C4CC(=O)OC(c5ccoc5)[C@]4(C)CCC3[C@@](C)(C2=O)C(CC(=O)OC)C1(C)C` (some centres not stated), the activity change, negative = inhibition (at 57.5 µM (top of the series)) is reported as -2.94% (inactive), the max response [1] is reported as -4.4% and the max response [2] is reported as -5.82%.

For `O=C(O)c1cc2cc(Cl)ccc2[nH]1`, the activity change, negative = inhibition (at 57.5 µM (top of the series)) was 4.59% (inactive), the max response [1] was 19.5% and the max response [2] was 25.3%.

In the case of `COC(=O)CC1C(C)(C)C(OC(C)=O)C2[C@H](OC(C)=O)[C@]34O[C@]2(O)[C@]1(C)C3CC[C@]1(C)C4=CC(=O)OC1c1ccoc1` (some centres not stated), the Potency is reported as 15.8 µM (active), the max response [1] is reported as -16.6% and the max response [2] is reported as -68.9%.

From PubChem BioAssay (NCATS)
